Read-out in test [1]: Nuclear factor erythroid 2-related factor 2 (Homo sapiens) (UniProt Q16236)
Nature of the test: LTEA_HepaRG_NFE2L2: Life Technologies and Expression Analysis (LTEA) Assay for Nuclear factor erythroid 2-related factor 2 (NFE2L2) Transcription Factor using HepaRG (AID 2283527). The settings on record: mRNA level, 48 h; actives raise or lower the signal. The method, boiled down:
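NFE2L2 transcript level was read by qRT-PCR (housekeeping ACTB/GAPDH/POLR2A normalisation) after 48 h chemical treatment of HepaRG in serum-free induction medium. Duplicate 8-point half-log curves, top 100 uM, 0.5% DMSO vehicle; up- or down-regulation fitted against vehicle.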

Read-out in test [2]: Signal transducer and activator of transcription 3 (Homo sapiens) (UniProt P40763)
Nature of the test: LTEA_HepaRG_STAT3: Life Technologies and Expression Analysis (LTEA) Assay for Signal transducer and activator of transcription (STAT3) using HepaRG (AID 2283529). Conditions: mRNA level, 48 h; actives raise or lower the signal. The procedure, abridged: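 STAT3 transcript quantified by qRT-PCR against three housekeeping genes (ACTB, GAPDH, POLR2A), fitted both directions relative to DMSO. HepaRG cultures exposed 48 h to eight half-log concentrations, top 100 uM, 0.5% DMSO, serum-free induction medium.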

Read-out in test [3]: solute carrier (SLCO1B1), SLCO1B1 (gene 10599)
Nature of the test: LTEA_HepaRG_SLCO1B1: Life Technologies and Expression Analysis (LTEA) Assay for solute carrier (SLCO1B1) using HepaRG (AID 2283530). Conditions: mRNA level, 48 h; actives raise or lower the signal. The method, boiled down:
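Differentiated human HepaRG cells were exposed for 48 h in serum-free induction medium to eight half-log concentrations, top 100 uM, in 0.5% DMSO. SLCO1B1 mRNA was measured by qRT-PCR, normalized to ACTB, GAPDH and POLR2A, and fitted bidirectionally against DMSO.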

Read-out in test [4]: Transforming Growth Factor (TGFA), TGFA (gene 7039)
Nature of the test: LTEA_HepaRG_TGFA: Life Technologies and Expression Analysis (LTEA) Assay for Transforming Growth Factor (TGFA) using HepaRG (AID 2283532). Conditions: mRNA level, 48 h; actives raise or lower the signal. The procedure, abridged: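 TGFA transcript quantified by qRT-PCR (Fluidigm arrays) against three housekeeping genes, after 48 hours chemical treatment of HepaRG cells. Top concentration 100 uM with half-log dilutions, 8 points, duplicates, 0.5% DMSO.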

Read-out in test [5]: Transforming Growth Factor (TGFB1), TGFB1 (gene 7040)
Nature of the test: LTEA_HepaRG_TGFB1: Life Technologies and Expression Analysis (LTEA) Assay for Transforming Growth Factor (TGFB1) Transporter using HepaRG (AID 2283533). Conditions: mRNA level, 48 h; actives raise or lower the signal. The method, boiled down:
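Differentiated HepaRG cells exposed 48 hr in serum-free induction medium to eight half-log concentrations up to 100 uM (0.5% DMSO), duplicate; TGFB1 mRNA by TaqMan qRT-PCR normalised to ACTB, GAPDH, POLR2A; bidirectional fit against DMSO.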

Read-out in a further test: TIMP1, TIMP1 (gene 7076)
Nature of the test: LTEA_HepaRG_TIMP1: Life Technologies and Expression Analysis (LTEA) Assay for TIMP1 using HepaRG (AID 2283534). Conditions: mRNA level, 48 h; actives raise or lower the signal. The procedure, abridged: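 Differentiated HepaRG cells exposed 48 h in serum-free induction medium, duplicates, eight half-log concentrations from 100 uM in 0.5% DMSO. TIMP1 mRNA by qRT-PCR normalized to ACTB, GAPDH, POLR2A; bidirectional fitting against DMSO.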

Read-out in test [6]: Tumor necrosis factor receptor 1 (TNFRSF1A), TNFRSF1A (gene 7132)
Nature of the test: LTEA_HepaRG_TNFRSF1A: Life Technologies and Expression Analysis (LTEA) Assay for Tumor necrosis factor receptor 1 (TNFRSF1A) using HepaRG (AID 2283535). The settings on record: mRNA level, 48 h; actives raise or lower the signal. The procedure, abridged: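 Differentiated HepaRG cells in serum-free induction medium, exposed 48 h in duplicate to 8 half-log concentrations up to 100 uM in 0.5% DMSO. TNFRSF1A mRNA by Fluidigm TaqMan qRT-PCR, normalized to ACTB, GAPDH, POLR2A; bidirectional fit.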

Read-out in test [7]: Cellular tumor antigen p53 (Homo sapiens) (UniProt P04637)
Nature of the test: LTEA_HepaRG_TP53: Life Technologies and Expression Analysis (LTEA) Assay for Tumor Protein P53 (TP53) using HepaRG (AID 2283537). Conditions: mRNA level, 48 h; actives raise or lower the signal. The method, boiled down: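 Differentiated HepaRG cells in serum-free induction medium exposed 48 h in duplicate to 8 half-log concentrations, top 100 uM, 0.5% DMSO. TP53 mRNA by TaqMan qRT-PCR (Fluidigm), normalized to ACTB, GAPDH, POLR2A; fitted bidirectionally versus DMSO.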

Read-out in test [8]: UDP glucuronosyltransferase (UGT1A1), UGT1A1 (gene 54658)
Nature of the test: LTEA_HepaRG_UGT1A1: Life Technologies and Expression Analysis (LTEA) Assay for UDP glucuronosyltransferase (UGT1A1) using HepaRG (AID 2283538). The settings on record: mRNA level, 48 h; actives raise or lower the signal. The method, boiled down:
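UGT1A1 transcript level, measured by qRT-PCR with three housekeeping genes for normalization, after 48 h treatment of human HepaRG cells (0.5% DMSO, duplicates, up to 100 uM, half-log steps, 8 points). Curves fit both directions against DMSO baseline.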

Read-out in test [9]: UDP glucuronosyltransferase (UGT1A6), UGT1A6 (gene 54578)
Nature of the test: LTEA_HepaRG_UGT1A6: Life Technologies and Expression Analysis (LTEA) Assay for UDP glucuronosyltransferase (UGT1A6) using HepaRG (AID 2283539). The settings on record: mRNA level, 48 h; actives raise or lower the signal. The procedure, abridged: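 Differentiated HepaRG cells, ~100,000/well, were exposed for 48 h in serum-free induction medium with 0.5% DMSO to 8-point half-log series topping at 100 uM, in duplicate. mRNA measured by Fluidigm TaqMan qRT-PCR, normalized to ACTB, GAPDH and POLR2A.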

Read-out in test [10]: X-box binding protein 1 (XBP1), XBP1 (gene 7494)
Nature of the test: LTEA_HepaRG_XBP1: Life Technologies and Expression Analysis (LTEA) Assay for X-box binding protein 1 (XBP1) using HepaRG (AID 2283540). The settings on record: mRNA level, 48 h; actives raise or lower the signal. The procedure, abridged: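 Differentiated human HepaRG cells in serum-free induction medium exposed 48 h in duplicate to eight half-log concentrations up to 100 uM in 0.5% DMSO. XBP1 mRNA measured by Fluidigm TaqMan qRT-PCR, normalized to ACTB, GAPDH, POLR2A; bidirectional fitting against DMSO.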

The nature of test [11]: LTEA_HepaRG_LDH_cytotoxicity: Cytotoxicity Assessment in the Life Technologies and Expression Analysis (LTEA) Assay (AID 2283563; active = hit-call score of the fitted dose curve at least 0.9, where 1 is the maximum;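 for AC50: LDH activity released into spent culture medium as a marker of cell death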). The method, boiled down:
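Differentiated HepaRG cells in serum-free induction medium, exposed 48 h in duplicate to 8 half-log concentrations up to 100 uM in 0.5% DMSO. Cytotoxicity from LDH measured in spent medium, fit relative to DMSO.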

Test [12] deals with Cellular tumor antigen p53 (Homo sapiens) (UniProt P04637). Nature of the test: TOX21_p53_BLA_p2_ratio: Tox21 HCT-116 p53 Agonism Beta-lactamase Assay, Ratio, Phase 2 (AID 2283592; active = hit-call score of the fitted dose curve at least 0.9, where 1 is the maximum). The procedure, abridged: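 First, HCT116 reporter cells settle for 5 h at 37C. Next, DMSO compound solutions are pinned in (217-fold dilution) and left 16 h. Finally, CCF4-AM substrate is loaded 2 h at room temperature and the 460/530 nm ratio read.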

Test [13] in a line: TOX21_p53_BLA_p3_viability: Viability Assessment in the Tox21 HCT-116 p53 Agonism Beta-lactamase Assay, Phase 3 (AID 2283593; active = hit-call score of the fitted dose curve at least 0.9, where 1 is the maximum;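 note: cells exposed to compound for 16 h before reading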). The method, boiled down:
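Cellular ATP was quantified by CellTiter-Glo luminescence, read after 30 min at room temperature. Beforehand, HCT116 cells (4000/well) received compound 5 h post-seeding, 217-fold diluted from DMSO, then incubated 16 h at 37C.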

Test [14] deals with Cellular tumor antigen p53 (Homo sapiens) (UniProt P04637). Nature of the test: TOX21_p53_BLA_p3_ratio: Tox21 HCT-116 p53 Agonism Beta-lactamase Assay, Ratio, Phase 3 (AID 2283596; active = hit-call score of the fitted dose curve at least 0.9, where 1 is the maximum). The method, boiled down:
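Cells were seeded at 4000/well, rested 5 h at 37C, then dosed with DMSO compound solutions (217-fold dilution) for 16 h. CCF4-AM substrate was loaded for 2 h at room temperature, and the 460/530 nm emission ratio was fitted for gain of signal versus DMSO.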

Read-out in test [15]: sulfotransferase 2A1 (SULT2A1), SULT2A1 (gene 6822)
Nature of the test: LTEA_HepaRG_SULT2A1: Life Technologies and Expression Analysis (LTEA) Assay for sulfotransferase 2A1 (SULT2A1) using HepaRG (AID 2283531). The settings on record: mRNA level, 48 h; actives raise or lower the signal. The method, boiled down:
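HepaRG human liver cells, 48 h exposure in serum-free induction medium to 8 half-log concentrations topping at 100 µM (0.5% DMSO), duplicate wells. SULT2A1 mRNA measured by TaqMan qRT-PCR, normalized to ACTB/GAPDH/POLR2A; bidirectional fit against DMSO.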

Test [16] can be described thus: TOX21_p53_BLA_p2_viability: Viability Assessment in the Tox21 HCT-116 p53 Agonism Beta-lactamase Assay, Phase 2 (AID 2283591; active = hit-call score of the fitted dose curve at least 0.9, where 1 is the maximum;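 note: compound exposure lasted 16 h at 37 °C; actives lower the ATP signal meaning cytotoxicity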). The procedure, abridged: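 Cytotoxicity readout: CellTiter-Glo ATP luminescence, 30 min at room temperature, after the beta-lactamase read. Cells were HCT116 exposed 16 h at 37C to compounds pin-transferred at 217-fold dilution from DMSO stocks.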

Read-out in test [17]: Thyroid Hormone Responsive (THRSP), THRSP (gene 7069)
Nature of the test: LTEA_HepaRG_THRSP: Life Technologies and Expression Analysis (LTEA) Assay for Thyroid Hormone Responsive (THRSP) using HepaRG (AID 2283536). Conditions: mRNA level, 48 h; actives raise or lower the signal. The procedure, abridged: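 THRSP transcript quantified by Fluidigm qRT-PCR against three housekeeping genes after 48 h chemical exposure of HepaRG cells in serum-free induction medium; eight-point half-log series, top 100 uM, 0.5% DMSO vehicle, duplicate wells.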

Test [18] is described as follows: ATG_XTT_Cytotoxicity: Cytotoxicity Assessment in the Attagene TRANS-FACTORIAL HepG2 Assay (AID 2283584; active = hit-call score of the fitted dose curve at least 0.9, where 1 is the maximum). The method, boiled down:
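HepG2 cells transiently transfected with GAL4-UAS multiple reporter units, dosed 24 h; cytotoxicity read by XTT as loss of signal versus DMSO baseline.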

Inconclusive results are not listed. Activity calls are given as the source filed them. Rule for the calls, unless noted: active = hit-call score of the fitted dose curve at least 0.9, where 1 is the maximum; inactive = score below 0.9.

Chain of Signal transducer and activator of transcription 3 (Homo sapiens) (P40763 whole entry, looked up): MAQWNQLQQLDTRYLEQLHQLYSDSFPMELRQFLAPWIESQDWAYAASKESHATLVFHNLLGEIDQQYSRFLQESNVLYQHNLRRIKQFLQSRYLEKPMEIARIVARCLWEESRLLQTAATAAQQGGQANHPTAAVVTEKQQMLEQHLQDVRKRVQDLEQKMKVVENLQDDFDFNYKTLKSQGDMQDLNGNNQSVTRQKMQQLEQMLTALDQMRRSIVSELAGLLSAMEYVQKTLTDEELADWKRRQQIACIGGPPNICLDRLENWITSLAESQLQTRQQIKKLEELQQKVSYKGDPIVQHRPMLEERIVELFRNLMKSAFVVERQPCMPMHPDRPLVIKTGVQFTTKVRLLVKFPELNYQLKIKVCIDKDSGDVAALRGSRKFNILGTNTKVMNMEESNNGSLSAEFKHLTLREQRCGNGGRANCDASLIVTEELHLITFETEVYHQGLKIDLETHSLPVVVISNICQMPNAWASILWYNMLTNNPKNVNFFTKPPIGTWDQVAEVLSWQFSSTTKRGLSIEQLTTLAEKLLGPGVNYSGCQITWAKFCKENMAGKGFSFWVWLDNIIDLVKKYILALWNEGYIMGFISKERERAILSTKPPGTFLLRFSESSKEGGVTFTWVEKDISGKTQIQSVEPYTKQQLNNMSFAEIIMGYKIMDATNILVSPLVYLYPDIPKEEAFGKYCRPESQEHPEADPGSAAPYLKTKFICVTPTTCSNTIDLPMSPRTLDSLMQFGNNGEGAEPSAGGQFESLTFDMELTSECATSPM
Chain of Cellular tumor antigen p53 (Homo sapiens) (P04637 whole entry, looked up): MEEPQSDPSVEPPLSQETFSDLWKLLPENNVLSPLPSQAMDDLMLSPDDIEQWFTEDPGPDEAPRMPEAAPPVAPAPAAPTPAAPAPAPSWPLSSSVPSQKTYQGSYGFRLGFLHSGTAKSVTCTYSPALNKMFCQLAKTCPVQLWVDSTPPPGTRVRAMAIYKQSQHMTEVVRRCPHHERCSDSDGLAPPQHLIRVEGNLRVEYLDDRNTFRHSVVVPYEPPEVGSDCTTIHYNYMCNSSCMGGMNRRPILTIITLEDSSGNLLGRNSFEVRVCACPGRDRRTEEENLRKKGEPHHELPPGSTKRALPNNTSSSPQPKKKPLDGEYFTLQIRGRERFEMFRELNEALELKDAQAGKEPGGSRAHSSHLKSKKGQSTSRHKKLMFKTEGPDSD
Chain of Nuclear factor erythroid 2-related factor 2 (Homo sapiens) (Q16236 whole entry, looked up): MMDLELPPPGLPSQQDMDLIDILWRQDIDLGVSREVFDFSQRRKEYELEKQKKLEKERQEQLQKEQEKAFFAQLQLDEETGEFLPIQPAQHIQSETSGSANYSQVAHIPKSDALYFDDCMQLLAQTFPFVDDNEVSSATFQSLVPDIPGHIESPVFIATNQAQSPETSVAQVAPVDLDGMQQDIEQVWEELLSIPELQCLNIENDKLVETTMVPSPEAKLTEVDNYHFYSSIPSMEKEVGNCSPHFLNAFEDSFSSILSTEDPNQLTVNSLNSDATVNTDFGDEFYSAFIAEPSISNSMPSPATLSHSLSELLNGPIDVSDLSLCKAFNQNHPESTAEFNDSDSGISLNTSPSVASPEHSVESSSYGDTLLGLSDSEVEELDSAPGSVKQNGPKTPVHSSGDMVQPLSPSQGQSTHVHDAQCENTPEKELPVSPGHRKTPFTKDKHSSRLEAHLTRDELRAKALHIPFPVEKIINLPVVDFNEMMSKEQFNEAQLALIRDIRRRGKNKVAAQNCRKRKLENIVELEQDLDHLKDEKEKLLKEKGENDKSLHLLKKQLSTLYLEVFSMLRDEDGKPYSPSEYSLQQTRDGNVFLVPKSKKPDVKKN

Regarding `CC(C)(O)c1ccc(CNC(=O)c2cccnc2Oc2ccc(F)cc2)cc1`, the outcome in test [1] is “inactive”; in [2] it was “inactive”; in test [3] it was “inactive”; in test [4], “inactive”; in [5], “inactive”; with TIMP1, TIMP1 (gene 7076) it was “inactive”. For the same molecule, the molecule was classed as inactive in test [6], in [7], in test [9], in [10], in [11] and in test [12]. In addition, the molecule was called inactive in test [13] and in test [14]. The AC50 in test [8] was 4.71 µM (active).

As for `CC1=C(C)S(=O)(=O)CCS1(=O)=O`, the AC50 is 65.7 µM (active) in [1]; 88.2 µM (active) in test [3]; 50 µM (active) in [4]; 50 µM (active) in test [7]; 0.282 µM (active) in [9]; 91 µM (active) in test [10]. Further, the outcome is “inactive” in test [2]; “inactive” in test [15]; “inactive” in test [5]; “inactive” with TIMP1, TIMP1 (gene 7076); “inactive” in test [6]; “inactive” in test [8]. For the same molecule, the outcome in [11], in test [16], in [12] and in test [14] was inactive.

In the case of `Cc1ccc(C(C)(C)C)c(O)c1`, the outcome in test [1] is “inactive”; in test [2] it was “inactive”; in test [3], “inactive”; in [4], “inactive”; in test [5], “inactive”; with TIMP1, TIMP1 (gene 7076), “inactive”. Moreover, the call in [6], in test [17], in test [7], in [8], in test [9] and in test [10] was inactive. In addition, the call in [11], in test [18], in test [16], in test [12], in [13] and in [14] was inactive.

In the case of `CN(C)C(=O)NC1(c2ccccc2)CCN(CCC[C@]2(c3ccc(Cl)c(Cl)c3)CCCN(C(=O)c3ccccc3)C2)CC1`, the outcome in test [2] is “inactive”; in [4], “inactive”; with TIMP1, TIMP1 (gene 7076) it was “inactive”; in [6], “inactive”; in [7], “inactive”; in [16], “inactive”. Moreover, the outcome in test [12], in [13] and in [14] was inactive. Further, the AC50 is 19.5 µM (active) in test [3]; 19.4 µM (active) in [15]; 9.26 µM (active) in test [5]; 22 µM (active) in test [8]; 22 µM (active) in test [9]; 12.5 µM (active) in test [10]. Moreover, in test [11], the concentration at half-maximal activity (AC50) was 19.1 µM (active).

Regarding `CCCCCCC(C=O)=Cc1ccccc1`, the molecule was classed as inactive in test [1], in test [2], in test [3], in test [15], in test [4] and in test [5]. In addition, the outcome with TIMP1, TIMP1 (gene 7076) was “inactive”; in test [6], “inactive”; in test [8], “inactive”; in test [9], “inactive”; in test [10], “inactive”; in [11] it was “inactive”. Further, in test [18], the molecule was called inactive.

`Nc1nc(=S)c2[nH]cnc2[nH]1`: the AC50 in test [1] is 26.6 µM (active); in test [3] it was 11.4 µM (active); in test [15], 11.4 µM (active); in test [9], 5.91 µM (active); in test [10], 15.7 µM (active); in test [11], 32.9 µM (active). The outcome in [2] was “inactive”; in test [4] it was “inactive”; in [5], “inactive”; in the test with TIMP1, TIMP1 (gene 7076) it was “inactive”; in test [6], “inactive”; in test [8] it was “inactive”.

By AC50 is commonly meant the concentration giving half of the maximal activity seen.
